Some test systems named below: NCI-H23 lung; NCI-H226 lung; NCI-H322M lung; HOP-62 NSCLC; NCI-H460 lung; HOP-92 NSCLC; NCI-H522 lung; A549/ATCC NSCLC; 786-0 renal; COLO 205 colon.
Common to all, as to test: NCI-60 one-dose screen, 48 h (100 = growth as untreated, 0 = no growth, -100 = all killed)
Conditions in all cases: 10 µM unless noted

SMILES strings stand for the structures. About 83,000 compounds went through this panel and 20% of them were active in at least one assay; those are over-represented in the sample as a whole.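 Plates (96-well) were seeded with cells, treated with compound at one concentration, and incubated for 48 hours before percent growth was determined.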 Values without a mark were called inactive. The source made the active and inactive calls. How the source made its calls: active means growth percent below 10; inactive means the rest.

Consider `COc1ccc(-c2cc(-c3ccc(Cl)cc3)nc(SCCCCCCC(=O)NO)n2)cc1`, for which the growth in the test with NCI-H23 lung was 8.94% (active); in the test on NCI-H226 lung it was 19.7%; with NCI-H322M lung it was 39.5%; in the test on HOP-62 NSCLC it was 7.61% (active); with NCI-H460 lung, 14.9%; with HOP-92 NSCLC it was 23.7%. In addition, the growth is 10.4% in the test with NCI-H522 lung, 13% in the test on A549/ATCC NSCLC, 27.4% in the test with 786-0 renal and 35.6% with COLO 205 colon.
With `Cc1nn(-c2ccccc2)c(N2CCOCC2)c1-c1nc2ccc([N+](=O)[O-])cc2[nH]1`, the growth is 107% in the test with NCI-H23 lung; 111% with NCI-H226 lung; 93.2% in the test with NCI-H322M lung; 128% in the test on HOP-62 NSCLC; 99.5% in the test on NCI-H460 lung; 117% in the test on HOP-92 NSCLC. For the same molecule, the growth was 80.5% with NCI-H522 lung, 94% in the test on A549/ATCC NSCLC, 107% with 786-0 renal and 124% with COLO 205 colon.
For `CCCC[C@@H](C=O)NC(=O)[C@H](CC(C)C)NC(=O)[C@H](CC(C)C)NC(=O)OCc1ccccc1`, the growth with NCI-H23 lung is -17.1% (active); in the test on NCI-H226 lung, -54.1% (active); with NCI-H322M lung, 15.1%; with HOP-62 NSCLC, 11.8%; in the test with NCI-H460 lung, 0.451% (active); with HOP-92 NSCLC it was -35.2% (active). For the same molecule, the growth is -0.189% (active) with NCI-H522 lung, 71.3% in the test with A549/ATCC NSCLC, -10% (active) with 786-0 renal and -3.03% (active) with COLO 205 colon.
For `Cc1ccc(S(=O)(=O)N/N=C2\CC3CCC2(C)C3(C)C)cc1` (stereo not given), the growth with NCI-H23 lung was 237%; with NCI-H226 lung, 96.9%; in the test on NCI-H322M lung it was 116%; in the test on HOP-62 NSCLC it was 103%; in the test on NCI-H460 lung, 108%; in the test on HOP-92 NSCLC it was 95.6%. For the same molecule, the growth was 63.1% in the test on NCI-H522 lung, 81.8% with A549/ATCC NSCLC, 103% with 786-0 renal and 113% in the test on COLO 205 colon.
Regarding `O=c1cc(-c2ccccc2)oc2c(O)c(O)ccc12`, the growth in the test on NCI-H23 lung was 57.6%; in the test on NCI-H226 lung it was 85.5%; with NCI-H322M lung, 79%; with HOP-62 NSCLC it was 52.7%; in the test on NCI-H460 lung, 17.3%; in the test on HOP-92 NSCLC it was 7.46% (active). In addition, the growth with NCI-H522 lung is 43.6%; in the test on A549/ATCC NSCLC it was 55.5%; with 786-0 renal it was 65%; in the test with COLO 205 colon, 90.7%.
As for `O=C(Nc1cccnc1)c1ccc2ccc3ccc(C(=O)Nc4cccnc4)nc3c2n1`, the growth is 23.1% in the test with NCI-H23 lung; 4.52% (active) with NCI-H226 lung; 10.5% in the test with NCI-H322M lung; 9.18% (active) with HOP-62 NSCLC; 1.69% (active) in the test with NCI-H460 lung; 23.9% in the test with HOP-92 NSCLC. Also, the growth in the test with NCI-H522 lung is 30.7%; in the test with A549/ATCC NSCLC, 22.1%; in the test on 786-0 renal, 19.9%; in the test on COLO 205 colon, 13.2%.
As to `CC1=CC[C@@H]2C(C)(C)C(=O)CC[C@@]2(C)[C@@H]1COc1ccc2ccc(=O)oc2c1`, the growth is 83% in the test with NCI-H23 lung; 43.8% in the test on NCI-H226 lung; 89.3% in the test on NCI-H322M lung; 97.5% in the test on HOP-62 NSCLC; 89.2% with NCI-H460 lung; 73.9% with HOP-92 NSCLC. Moreover, the growth in the test with NCI-H522 lung is 53.6%; in the test on A549/ATCC NSCLC, 62.2%; in the test with 786-0 renal, 89.9%; in the test on COLO 205 colon, 71.1%.
For `Cc1ccc2c(c1)C(C)Cc1c(Cl)ncnc1N2C` (stereo not given), the growth with NCI-H23 lung is 20.7%; in the test on NCI-H226 lung, -7.14% (active); in the test on NCI-H322M lung, 32.3%; in the test on HOP-62 NSCLC, 17.5%; in the test with NCI-H460 lung, 30.6%; with HOP-92 NSCLC, 28.9%. Besides, the growth is 69% in the test with NCI-H522 lung, 16.4% with A549/ATCC NSCLC, 1.48% (active) in the test with 786-0 renal and -56.1% (active) in the test on COLO 205 colon.
Turning to `CNc1cc(C(=O)O)nc(NC)n1`, the growth in the test on NCI-H23 lung is 100%; in the test with NCI-H226 lung, 98.8%; with NCI-H322M lung it was 95.7%; in the test on HOP-62 NSCLC it was 103%; in the test with NCI-H460 lung, 99.2%; in the test on HOP-92 NSCLC it was 87.1%. Besides, the growth is 97.1% in the test on NCI-H522 lung, 101% in the test with A549/ATCC NSCLC, 105% in the test with 786-0 renal and 105% in the test with COLO 205 colon.
For `COc1cc2c(c(OC)c1OC)-c1ccc(NNC(N)=S)c(=O)cc1[C@@H](NC(C)=O)CC2`, the growth was 5.07% (active) with NCI-H23 lung; 27.9% with NCI-H226 lung; 64.9% in the test with NCI-H322M lung; 32.7% in the test with HOP-62 NSCLC; -3.14% (active) in the test with NCI-H460 lung; -6.59% (active) in the test with HOP-92 NSCLC. In addition, the growth is -63.3% (active) with NCI-H522 lung, 15.7% with A549/ATCC NSCLC, 21.9% in the test with 786-0 renal and -95.6% (active) in the test on COLO 205 colon.
`C#C[C@]1(O)CC[C@H]2[C@@H]3CC=C4c5nc(Nc6ccccn6)sc5CC[C@]4(C)[C@H]3CC[C@@]21C`: the growth is 34.7% in the test with NCI-H23 lung; 38.1% with NCI-H226 lung; 35.8% in the test with NCI-H322M lung; -10.4% (active) in the test on HOP-62 NSCLC; 4.83% (active) in the test with NCI-H460 lung; -24.5% (active) in the test on HOP-92 NSCLC. For the same molecule, the growth was -6.06% (active) in the test with NCI-H522 lung, 14.5% in the test on A549/ATCC NSCLC, -69.6% (active) in the test on 786-0 renal and 35% in the test with COLO 205 colon.
Turning to `CC(=O)OC[C@]12CC[C@@H]([C@@H](C)C(N)=O)[C@@H]1[C@H]1CC[C@@H]3[C@@]4(C)CC[C@H](OC(C)=O)C(C)(C)[C@@H]4CC[C@@]3(C)[C@]1(C)CC2`, the growth is -40.3% [100 µM] (active) in the test on NCI-H23 lung; -58.5% [100 µM] (active) in the test with NCI-H226 lung; -78.2% [100 µM] (active) in the test on NCI-H322M lung; -73% [100 µM] (active) in the test with HOP-62 NSCLC; -61.8% [100 µM] (active) with NCI-H460 lung; -83.1% [100 µM] (active) with HOP-92 NSCLC. The growth in the test with NCI-H522 lung is -61.1% [100 µM] (active); in the test on A549/ATCC NSCLC, 9.89% [100 µM] (active); with 786-0 renal, -74% [100 µM] (active); in the test on COLO 205 colon, -53% [100 µM] (active).
In the case of `O=C(Nc1ccccc1)Nc1ccc(C(=O)/C=C/c2ccc(N3CCCC3)cc2)cc1`, the growth was 92.3% in the test with NCI-H23 lung; 78% in the test on NCI-H226 lung; 83.2% in the test on NCI-H322M lung; 63% in the test with HOP-62 NSCLC; 78.7% in the test with NCI-H460 lung; 73.8% with HOP-92 NSCLC. In addition, the growth was 31.7% in the test with NCI-H522 lung, 75.5% in the test with A549/ATCC NSCLC, 93.9% with 786-0 renal and 66.6% in the test on COLO 205 colon.

Source of the values: PubChem BioAssay (NCI).
